Results filed as inconclusive are left out. Values without a mark were called inactive. Active and inactive are the calls of the source. The call rests on the fitted dose curve; in most records, active means well fitted cell-killing curve with a large enough effect; inconclusive means small, poorly fitted or top-dose-only effect; inactive means flat fitted curve, though single readings scatter.
assay: Quantitative highthroughput screen to assess conditional lethalithy of P12 Ichikawa cells grown in RPMI1640 with dialyzed fetal bovine serum (RPMI+ds) (AID 1963880); conditions: ATP luminescence, 48 h; Potency: P12-Ichikawa viability; series mostly up to 45.8 µM; viability: at the top concentration; further: nearly all actives have a fitted effect of over 35% in size
From the text: Assay Provider: Jason Cantor Ph.D.
Department of Biochemistry
University of Wisconsin-Madison, Madison, WI, USA
Chemical screening studies have identified drug sensitivities across hundreds of cancer cell lines but most putative therapeutics fail to translate. Discovery and development of drug candidates in models that more accurately reflect nutrient levels in human blood is a major challenge. Here we performed high-throughput screens in conventional versus Human Plasma-Like Medium (HPLM) to identify compounds that were "missed" when screening using the artificial culture condition. Sets of conditional anticancer compounds spanned phases of clinical development and included non-oncology drugs were assessed. […] We also traced conditional phenotypes for several chemotherapeutics to availability of HPLM-specific metabolites and confirmed others for compounds whose reported targets are encoded by nonessential genes. Our findings establish generalizable strategies for exploiting conditional lethality in HPLM to reveal therapeutic candidates and mechanisms of action in cancer cells.
Described herein are the results of each viability screens against three cell lines: NOMO1 (an acute myeloid leukemia cell line); P12-Ichikawa (a T-cell acute lymphoblastic leukemia); and SEM (a B-cell ALL). Each assay was screened using 3 different cell culture media: homemade human plasma-Like medium with 10% dialyzed fetal bovine serum (HPLM+ds); RPMI1640 with 10% untreated FBS and 5mM glucose (RPMI+s); and RPMI1640 with 10% dialyzed fetal bovine serum and 5 mM glucose (RPMI+ds).
PROTOCOL TABLE (as described by Inglese J, Shamu CE and Guy RK. 2007)
SEQUENCE No. (e.g., 1, 2, 3, etc.); […] (e.g., Cells, Incubation, Reagent, etc.); VALUE and DESCRIPTION.
1; Cells; 5 uL; white, solid bottom 1536-well Greiner assay plate.
2; Compounds; 23 nL; Kalypsis pin tool (Wako USA) equipped with a 1536-well pin head to transfer to the assay plates.
3; Incubation; 48 hours; 37C incubation.
4; Reagent; 3 uL; CellTiter Glo (Promega).
5; Incubation; 5 min, room temperature
6; Detection; Luminescence, Viewlux PerkinElmer.
NOTES (numbers refer to Sequence numbers above)
1. Briefly, 5 ul of cell reagent was dispensed using a Multidrop Combi Dispenser. The NOMO1 and SEM cells were plated at 500 cells/well and the P12-Ichikawa line at 1000 cells/well.
2. After seeding the cells, 23 nL of MIPE 4.1 library compounds (in DMSO) were added to each plate using a Kalypsys 1536 Pintool dispenser. Bortezomib at final concentration of […] and DMSO were added to each plate as positive and negative controls respectively. For each screen, MIPE 4.1 compounds were added over an eleven-point concentration range […] in 3-fold dilutions.
3. Each plate was covered with a stainless steel gasketed lid to prevent evaporation and incubated for 48 hour at 37C, 95% relative humidity, and 5% CO2.
4-5. Three microliter CellTilter-GloTM luminescent substrate mix (Promega) reagent was added to the assay plate and incubated at room temperature for 5 min.
6. The luminescence signal was measured using a ViewLux (PerkinElmer) multiplate reader with a 2 second exposure time per plate. Data for each compound were normalized as percent viability such that measurements for DMSO and the empty well controls in each plate were defined as 100% and 0%, respectively.
Potency means the concentration at half of the fitted maximal effect.

Structure (SMILES)	viability	Potency
O=[N+]([O-])c1ncc[nH]1	94.9%	
CC(NC(C)(C)C)C(=O)c1cccc(Cl)c1 (stereo not given)	88.8%	
COc1ccc(C(=O)c2c(C)n(CCN3CCOCC3)c3ccccc23)cc1	111%	
C#C[C@]1(O)C=C[C@@H]2[C@@H]3CCC4=CC(=O)CC[C@@H]4[C@H]3CC[C@@]21CC	99%	
C[C@@H]1CC[C@H]2[C@@H](C)C(=O)O[C@@H]3O[C@@]4(C)CC[C@H]1[C@]32OO4	96.3%	
CC(=O)O[C@@]12CO[C@H]1C[C@H](O)[C@@]1(C)C(=O)[C@H](O)C3=C(C)[C@@H](O)C[C@@](O)([C@@H](OC(=O)c4ccccc4)[C@@H]21)C3(C)C		11.8 µM (active)
CC(=O)N(C)c1cccc(-c2ccnc3c(C(=O)c4cccs4)cnn23)c1	96.2%	
C[C@]12CC[C@H]3[C@@H](CCC4=CC(=O)CC[C@@]43C)[C@H]1CC[C@H]2OC(=O)CCC1CCCC1	94%	
NCC1(CC(=O)O)CCCCC1	110%	
Cc1ncc(OC[C@@]2(c3cccc(F)c3)C[C@H]2C(=O)Nc2ccc(F)cn2)c(C)n1	87.4%	
O=P1(NCCCl)OCCCN1CCCl (stereo not given)	95.6%	
C[C@H]([C@H](O)CCC(C)(C)O)[C@H]1CC[C@@]2(O)C3=CC(=O)[C@@H]4C[C@@H](O)[C@@H](O)C[C@]4(C)[C@@H]3CC[C@]12C	105%	
CC(C)(C)[C@]1(O)C[C@@H]2OC(=O)C[C@@]23C(=O)O[C@@H]2OC(=O)[C@H](O)C213 (stereo not given in full)	99.7%	
CC(C)N[C@@H]1CCn2c(=O)[nH]c3cccc(c32)[C@@H]1O	98%	
O=C(Oc1ccc([N+](=O)[O-])cc1)N1CCN(Cc2cccc(Oc3ccccc3)c2)CC1	102%	
CN[C@@H]1Cc2cccc3[nH]c(=O)n(c23)C1	96.7%	
C[C@]12CCC(=O)C=C1CC[C@@H]1[C@H]3CC[C@](C)(O)[C@@]3(C)CC[C@@H]12	98.4% [at 92.2 µM]	
CN(C)[C@@H]1C(=O)C(C(N)=O)=C(O)[C@@]2(O)C(=O)C3=C(O)c4c(O)cccc4[C@@](C)(O)[C@H]3C[C@@H]12	95%	
CC(N[C@H]1C[C@H]1c1ccccc1)c1ccc2c(c1)OCCO2 (stereo not given in full)	95.1%	
C[C@]12CC[C@@H]3[C@@H](CCC4=CC(=O)CC[C@@H]43)[C@@H]1CC[C@@H]2OC(=O)CCc1ccccc1	90.2%	

Structure (SMILES)	viability	Potency
CCCC[N+]1(C)[C@H]2CC(OC(=O)[C@H](CO)c3ccccc3)C[C@H]1[C@H]1O[C@H]12 (stereo not given in full)	102%	
Cc1[nH]nc2ccc(-c3cncc(OC[C@@H](N)Cc4c[nH]c5ccccc45)c3)cc12		1.05 µM (active)
O=C1C=CC[C@@H]2[C@H]3CCCN4CCC[C@@H](CN12)[C@@H]34	95.3%	
COc1ccc2c(c1OC)CN1CCc3cc4c(cc3C1C2)OCO4 (stereo not given)		1.66 µM (active)
C[C@H]1CCCC=CC2C[C@H](O)C[C@@H]2[C@H](O)C=CC(=O)O1 (stereo not given in full)		0.0235 µM (active)
C[C@]12CCC(=O)C(O)=C1CC[C@@H]1[C@H]3CCC(=O)[C@@]3(C)CC[C@@H]12	96.4%	
CCc1c(C(=O)C(N)=O)c2c(OCC(=O)O)cccc2n1Cc1ccccc1	96.8%	
O=C(O)c1nn(Cc2ccc(Cl)cc2Cl)c2ccccc12	101%	
C[C@](O)(COc1ccc(C#N)cc1)C(=O)Nc1ccc(C#N)c(C(F)(F)F)c1	86%	
C[C@@H]1CC[C@@]2(OC1)O[C@H]1C[C@H]3[C@@H]4CC=C5C[C@@H](O[C@@H]6O[C@H](CO)[C@@H](O[C@@H]7O[C@@H](C)[C@H](O)[C@@H](O)[C@@H]7O)[C@H](O)[C@@H]6O[C@@H]6O[C@@H](C)[C@H](O)[C@@H](O)[C@@H]6O)CC[C@]5(C)[C@@H]4CC[C@]3(C)[C@@H]1[C@H]2C		23.5 µM (active)
CC(C)(C)c1cc(C=C(C#N)C#N)cc(Br)c1O	94%	
Cc1cccc(C)c1NC(=O)CN1CCCC1=O	94.8%	
Oc1ccc2c3c1O[C@H]1c4[nH]c5c(c4C[C@@]4(O)[C@@H](C2)N(CC2CC2)CC[C@]314)C[C@@]1(O)[C@H]2Cc3ccc(O)c4c3[C@@]1(CCN2CC1CC1)[C@H]5O4	111%	
N[C@@H](Cc1ccc(N(CCCl)CCCl)cc1)C(=O)O		5.9 µM (active)
COc1ccc(CC2NCCc3cc(OC)c(OC)cc32)cc1OC (stereo not given)	90%	
CCOP(=O)(OCC)C(C)NC(=O)N(CCCl)N=O (stereo not given)	116%	
N=c1c2c(-c3ccccc3)c(-c3ccccc3)n(Cc3ccccc3)c2ncn1C1CCC(O)CC1 (stereo not given)		16.6 µM (active)
CN(C)CCc1ccc(O)cc1	100%	
CCCN1CCO[C@@H]2c3cc(O)ccc3OC[C@@H]21		26.4 µM (active)
CCOC(=O)c1c(C(C#N)=CN)c2ccc(Cl)c(Cl)c2n1C	98.7%	

— PubChem BioAssay (NCATS)
